Source: the supplement of paper PMC6555819

Experiments:
Assay in all cases: PBM binding z-score (relative to random genomic background probes); higher = stronger binding; sequences stand for … in GC…GCGATTGACAGCGTAGAATGAAGG
[1] = system: PPARg:RXRa DBDmut IVT, anti-RXR (DBD mutation: RXRa K156A/R161A, NR concentration 270 nM, RXRa partner concentration 90 nM)
Summary of the method: (§1)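 Scanned fluorescence from custom Agilent 4×180K protein-binding microarrays was regression-normalized. Binding z-scores use random background probes as reference. Ligand-free nuclear receptor dimers were incubated on the arrays for 1 h and detected with antibodies against each partner (one per run).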

[2] = system: PPARg:RXRa IVT, anti-PPARg (NR concentration 270 nM, RXRa partner concentration 90 nM)
Summary of the method: as §1

[3] = system: PPARg DBDmut:RXRa IVT, anti-PPARg (DBD mutation: PPARg1 K132A/R137A, NR concentration 270 nM, RXRa partner concentration 90 nM)
Summary of the method: as §1

[4] = system: PPARg DBDmut IVT, anti-PPARg (DBD mutation: PPARg1 K132A/R137A, NR concentration 270 nM)
Summary of the method: as §1

[5] = system: PPARg homodimer (NR concentration 180 nM)
Summary of the method: as §1

[6] = system: PXR:RXRa (NR concentration 270 nM, RXRa partner concentration 90 nM)
Summary of the method: as §1

[7] = system: PXR homodimer (NR concentration 270 nM)
Summary of the method: as §1

[8] = system: RARa:RXR (NR concentration 270 nM, RXRa partner concentration 90 nM)
Summary of the method: as §1

[9] = system: RARa homodimer (NR concentration 270 nM)
Summary of the method: as §1

[10] = system: RARb:RXRa (NR concentration 270 nM, RXRa partner concentration 90 nM)
Summary of the method: as §1

[11] = system: RARb homodimer (NR concentration 270 nM)
Summary of the method: as §1

[12] = system: RARg:RXRa (NR concentration 270 nM, RXRa partner concentration 90 nM)
Summary of the method: as §1

[13] = system: RARg homodimer (NR concentration 270 nM)
Summary of the method: as §1

[14] = system: RXRa DBDmut IVT, anti-RXR (DBD mutation: RXRa K156A/R161A, NR concentration 90 nM)
Summary of the method: as §1

[15] = system: RXRa homodimer (NR concentration 180 nM)
Summary of the method: as §1

[16] = system: THRa:RXRa (NR concentration 90 nM, RXRa partner concentration 90 nM)
Summary of the method: as §1

[17] = system: THRa homodimer (NR concentration 90 nM)
Summary of the method: as §1

[18] = system: VDR homodimer (NR concentration 270 nM)
Summary of the method: as §1

Sequence	PBM binding z-score [1]	PBM binding z-score [2]	PBM binding z-score [3]	PBM binding z-score [4]	PBM binding z-score [5]	PBM binding z-score [6]	PBM binding z-score [7]	PBM binding z-score [8]	PBM binding z-score [9]	PBM binding z-score [10]	PBM binding z-score [11]	PBM binding z-score [12]	PBM binding z-score [13]	PBM binding z-score [14]	PBM binding z-score [15]	PBM binding z-score [16]	PBM binding z-score [17]	PBM binding z-score [18]
CCTCCTGGGCCACGAAAGGTCATTGATTCAGTGA	0.578	2.2	-0.811	-1.6	1.96	5.33	0.829	4.92	0.516	3.97	4.56	4.7	4.3	0.0691	4.89	3.84	0.846	2.04
GATAAAGGGTCAAGGCCAGAGTACGCGTATTGAT	3.62	4.58	0.966	0.381	3.16	4.19	0.42	5.07	0.732	5.26	4.87	6.46	6.91	2.52	6.59	3.38	0.263	2.36
CTCGAAAGGTCGGTTGAGGTGAGTGTACGGATAA	0.169	1.3	0.72	-0.675	1.07	3.54	0.527	3.02	0.735	3.07	2.49	2.68	2.86	0.363	2.49	5.02	1.78	1.29
ATATGTAGGTTATCGGGACATTCAGTTTGCGCAT	7.42	6.98	2.35	2.08	2.64	0.647	1.45	0.532	1.55	1.06	1.09	0.79	1.16	0.776	1.03	1.72	1.55	1.48
CTACCAAGGTGAACCAGGTCGTTGATTACTATTC	2.39	3.12	-0.252	0.258	1.51	1.93	0.659	2.14	-0.266	1.92	1.75	1.44	1.26	0.903	1.76	3.09	1.85	1.28
CCTAGCAGGCCAGGGTCACTCGAGCATTTCGCTT	0.58	1.02	-0.592	-1.77	0.543	2.32	-0.255	3.1	-0.646	2.57	2.57	3.06	2.18	0.188	3.57	2.83	0.909	1.33
TCTTGTAGATCATCAGGAGGTTAAGAAAGATCGA	1.49	0.887	1.1	-0.169	-0.101	0.787	-0.453	0.957	-0.298	0.52	0.484	0.857	0.389	0.372	1.01	0.897	-0.482	-0.126
GATACAGGGTCAGCTAGAGGCCAGAGTTTGGAAA	1.39	2.54	0.152	-1.06	3.41	3.41	0.149	4.26	0.417	4.06	3.66	6.53	4.92	1.38	4.29	3.04	0.526	1.17
ATAGCAAGGTGATCGTGAGGTCGTTGATACTAAC	0.118	0.727	0.619	0.253	0.565	2.62	0.543	1.98	-0.0537	1.16	1.29	2.12	0.811	0.231	1.31	3.2	1.8	1.97
TAGCCTAGGTCATGGGCCCGTATACCACGCGAAC	1.21	3.21	-0.0541	-0.484	1.07	1.92	-0.637	2.86	0.106	3.81	2.95	4.3	4.56	-0.133	3.53	3.13	1.76	0.701
GCTGCTAGGTCAGGGTGGTCAGCTAACGGGTACG	2.9	2.83	0.0307	-1.27	1.2	0.451	-0.345	1.03	0.165	3.61	3.07	2.91	3.73	0.223	1.41	2.12	0.797	0.245
CATACAGGGGCAGCTAGGCCAGAGTAGGGACGGC	-0.41	0.399	-0.422	-0.72	-0.555	-0.802	-0.878	-0.828	0.188	1.17	0.473	0.498	1.02	-0.381	-0.153	0.05	-0.63	-0.506
TCATATAGGTAAAAGGTGGAAGTCGGTGTGGTAA	5.75	3.56	0.901	0.975	2.35	0.586	0.623	1.18	1.17	0.885	0.589	0.466	-0.0176	1.55	1.54	0.305	0.294	0.281
AGAATGAGGTTACTAAGATCAGGGAATTGCGGTC	4.08	3.37	0.676	0.112	0.638	0.828	0.241	1.37	-0.455	1.74	1.12	1.25	1.15	1.43	1.98	2.28	0.919	0.836
CAAACTAGCTCACGAAAGGTCAAAGTCGAATGAC	0.734	2.28	0.536	0.187	3.91	5.52	1.75	6.04	2.13	4.4	4.81	5.46	5.04	1.31	6.26	3.62	0.952	2.53
TCTCGGAGGACACTAAGGTCAGAGCTTTCCAGAG	1.61	1.22	-0.543	-1.32	1.72	3.24	6.61	2.71	-0.0898	3.32	3.82	3.4	3.84	1.33	2.26	3.71	3.11	2.73
CCTTGTTGGTCAGGAGGTCACACACCGGATATGA	1.61	3.58	0.862	0.471	2.86	4.22	1.27	4.37	1.82	3.85	4.42	4.76	4.32	0.608	4.89	3.33	2.47	2.17
TTACCAAGGAGAGCTGAGGTCGTTGATCCAACTC	-0.667	-0.449	-0.504	-0.387	0.217	1.29	0.364	0.846	-0.664	0.145	0.714	0.0578	-0.138	-0.0158	0.657	2.56	1.2	2.11
TAGCCTAGGTCAGAGCGGGCCAGTATACGCTATA	0.635	1.65	-0.73	-0.204	0.133	0.376	-0.362	0.867	-1.12	2.85	1.85	2.55	3.13	-0.459	1.18	2.85	-0.121	-0.402
GGAACGAGGGCATTCGAGTTGACAGCATGGCGAT	2.98	2.46	0.222	-0.00883	-0.393	3.85	1.46	0.951	-0.555	1.87	0.801	1.2	1.69	3.06	0.845	3.83	-0.733	2.99
GCAGACATGTGAAACGCAGGTAACTCAGGGTGGC	-0.934	-0.641	-0.654	-1.35	-1.78	-0.925	-0.866	-0.472	-0.769	-0.383	-0.931	-0.194	-0.391	-0.691	-0.0899	0.4	-0.871	-1.27
CGAACTAGGTCATTGACAGGATAGTGAATAGTAA	7.87	8.1	4.08	2.22	1.94	1.25	0.363	1.88	0.385	3.59	2.38	3.62	3.86	2.34	2.55	2.57	0.521	0.957
GGAACGTGGGCAAAGTTGATAGCATCTGTCGACG	-0.0354	0.169	-0.243	-0.6	0.0888	-0.428	-0.473	-0.469	-0.252	0.113	-0.345	-0.158	-0.178	-0.177	-0.03	-0.579	-0.838	-0.389
CAAACTAGGTCACGAAAGGTCATAGTCGAATGAC	8.9	9.17	2.98	2.98	6.62	6.74	2.77	7.32	3.5	5.58	5.66	7.6	8.4	2.64	8.01	5.09	2.8	3.75
ATCTCTAGGTGACAAGTTCAGTGAAAGAGAGGAC	4.9	4.99	1.89	2.47	0.963	1.33	1.38	0.974	0.324	2.12	2.34	2.03	1.82	0.449	1.09	1.71	0.652	2.05
CATACAGGGTCAGCTAGCCCAGAGTAGGGACGGC	0.792	2.19	0.206	-0.0933	1.48	2.1	-0.17	3.11	0.642	4.01	3.08	4.59	4.82	1.69	4.46	2.82	0.68	0.999
TCTATTAGTTCATTAGGGCAACCGAAACAGCGGA	2.92	2.95	1.5	1.13	1.3	1.75	1.7	1.2	1.45	2.64	2.52	2.4	2.37	3.46	1.12	1.45	0.899	3
TGAATGAGGTTAAACATCAGGGAACGTGGCGTCG	2.85	2.57	1.51	0.325	0.272	1.7	-0.296	2.29	0.112	2.13	0.708	2.37	1.44	1.35	3.15	2.65	0.474	0.833
CGTCCAAGGTCAAAGTCAGTGAAAGAGACTCGAA	3.22	3.56	-0.516	-0.183	2.62	3.72	0.349	4.01	1.36	5.14	3.32	5.86	6.34	3.91	5.95	3.5	1.72	2.46
